Screening data from PubChem BioAssay.
Insulin prom inh – TRM-6 insulin promoter activity inhibition. TRM-6 cells (human fetal islet line), insulin promoter-eGFP reporter, imaging; reporter expression induced with tamoxifen. inhibition, % at 2 µM. 130,000 tested, 0.9% active;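 active means inhibition above the mean plus 3 SD, with well images judged a real hit on visual review, cut at about 60% in these data, passing the limit was not always enough; inconclusive means inhibition over the cutoff but images rejected on review; inactive means inhibition not above the cutoff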
TbHK1 inh – blocks Trypanosoma brucei hexokinase 1 activity | recombinant TbHK1, G6PDH-coupled NADH A340 | inhibition, % at 10 µM | 220,000 tested, 0.11% active;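 active means inhibition of 50% or more in the single-dose primary screen; inactive means inhibition below 50%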
ROMK mod – human ROMK K+ channel modulation, primary screen; B-score at 10 µM; Tet-inducible ROMK, thallium flux fluorescence; actives lie on both sides; P48048; AID 1918; 130,000 tested, 2% active;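 active means signal ratio slope over the read window, or its plate-corrected B-score, at least 3 SD from the plate mean, either direction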;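 further: B-score of the F/F0 ratio slope over 7 to 12 s after thallium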
Target sequence (P48048 whole entry, looked up): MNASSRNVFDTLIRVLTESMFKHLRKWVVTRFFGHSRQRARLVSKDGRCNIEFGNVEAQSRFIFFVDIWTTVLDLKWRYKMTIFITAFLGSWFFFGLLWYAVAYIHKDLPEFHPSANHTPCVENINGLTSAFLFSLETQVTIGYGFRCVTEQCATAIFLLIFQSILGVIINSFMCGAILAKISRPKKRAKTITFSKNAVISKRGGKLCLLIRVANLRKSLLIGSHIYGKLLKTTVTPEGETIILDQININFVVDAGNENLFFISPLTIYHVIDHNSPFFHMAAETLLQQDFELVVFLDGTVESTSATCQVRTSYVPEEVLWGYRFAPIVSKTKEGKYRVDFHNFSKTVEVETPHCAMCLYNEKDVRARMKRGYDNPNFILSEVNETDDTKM
HSV augment – HSV replication enhancement; HSV replication augmentation in cells, fold increase; maximum fold increase; 220,000 tested, 0.005% active; in the data active means maximum fold increase above about 1.5; inconclusive means no clear call, values can overlap the other calls; tested in PC3 cells
Insulin prom up – MIN6 insulin promoter up-regulation | 190,000 tested, 0.3% active | MIN6 insulin promoter-GFP reporter, high-content imaging; hits give high values | z-score at 5 µM | AID 1625;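 active means z-score above 3 at 5 µM with at least 500 cells counted in the well; inconclusive means wells under 500 cells, flagged as cytotoxic or low count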
ROMK retest – retested hit modulating human ROMK potassium channel. 3,000 tested, 54% active. AID 1917. ROMK thallium flux, fluorescence ratio; hits give low values. normalized thallium flux (F/F0 slope) at 10 µM. shares compounds with ROMK mod;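 active means Flux at 10 µM at least 3 SD below or above vehicle control mean in one or both replicates; inconclusive means no clear call, values can overlap the other calls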
Hits are given with their value; - = inactive; ? = inconclusive; . = not tested or not shown. Only a selection was taken, and hits are over-represented in it overall.

SMILES	Insulin prom inh	TbHK1 inh	ROMK mod	HSV augment	Insulin prom up	ROMK retest
Cn1c(N2CCOCC2)nc2c1c(=O)n(Cc1ccc(Cl)c(Cl)c1)c(=O)n2C	-	-	-3.7	-	-	0.068
CCN(CC)CCN1C(=O)c2oc3ccccc3c(=O)c2C1c1ccc(F)cc1 (stereo not given)	-	-	-	-	-	.
O=c1c2cc(Cl)ccc2nc(-c2ccc(Cl)c(Cl)c2)n1O	.	-	.	-	-	0.18
COCCCn1cc(C(=O)c2cc(OC)ccc2OCC(=O)N2CCCCC2C)cc(C#N)c1=O (stereo not given)	-	-	-	-	-	.
O=C(Nc1cccc(C(=O)N2CCN(c3ccc(F)cc3)CC2)c1)c1ccccc1	-	-	-	-	-	.
Cc1cccc(C(=O)NCCN2CCOCC2)c1[N+](=O)[O-]	-	-	-	-	-	.
COc1ccc(S(=O)(=O)N2CCCCCC2)cc1NC(=O)c1c2c(nc3ccccc13)CCN(Cc1ccccc1)C2	-	-	-	-	.	.
COc1ccc(-n2c(O)c(/C=N/NS(=O)(=O)c3ccc(C)c([N+](=O)[O-])c3)c3ccccc3c2=O)cc1OC	-	-	-3.3	?	-	?
CCn1ncc(C2=NOC(C(=O)NCc3ccccc3)C2)c1C (stereo not given)	-	-	3.1	-	-	-
Cc1ccc(C(=O)NC2CCCCC2)cc1	-	-	.	.	-	.
O=C(C1CCN(Cc2ccc(F)cc2)CC1)N(CCc1ccccc1)Cc1ccccc1	-	-	-3.5	-	-	0.046
O=C(COC(=O)C1CC2C=CC1C2)Nc1cccc(S(=O)(=O)N2CCOCC2)c1 (stereo not given)	.	-	.	-	-	-
Cc1ccc(NC(=O)COC(=O)CCc2ccc(S(=O)(=O)N3CCOCC3)cc2)c(C)c1	-	-	-	-	-	.
CC1CCC(C(C)C)C(OC(=O)COC(=O)c2cccn2C)C1 (stereo not given)	-	-	.	-	-	.
COc1ccc(/C=C/C2=Nc3ccccc3NC(C)(C)C2)cc1OC	.	-	-7.8	-	-	0.043
CCCCCn1nnc2c(=O)oc3ccccc3c21	.	-	.	-	-	.
COc1ccc(-n2c3nc4ccccc4nc3c3c(=N)oc(C)nc32)cc1	-	-	.	-	-	.
COc1ccc(CNC(=O)c2csc(Cc3ccccc3)n2)cc1	-	-	.	-	-	-
NC(=O)C1=NOC(CNc2ncc(C(F)(F)F)cc2Cl)C1 (stereo not given)	-	-	2.4	-	-	-
CN(Cc1ccccc1)c1ccc(S(=O)(=O)N2CCC(C(=O)O)CC2)cc1[N+](=O)[O-]	.	-	-	-	-	.
O=C1Nc2ccccc2/C1=C\c1cccn1-c1ccc(OC(F)(F)F)cc1	-	-	.	-	-	.
CCOc1ccccc1CNc1nc2nc3c(c(=O)n2[nH]1)CCC3	-	-	.	-	-	-
O=C(c1ccc(-n2c(SCc3cccc(F)c3)nc3ccccc3c2=O)cc1)N1CCOCC1	-	-	-3.4	-	-	0.059
COc1ccc(CCNC(=O)C(=O)NN=C2CCCCCCC2)cc1OC	.	-	.	-	-	.
CC1=NOC(=O)/C1=C\c1ccc(-c2cc(Cl)ccc2Cl)o1	-	-	-3.7	-	-	?
SMILES	Insulin prom inh	TbHK1 inh	ROMK mod	HSV augment	Insulin prom up	ROMK retest
Cc1ccc(NC(=O)CSC(C)C(=O)NCCc2ccccn2)cc1 (stereo not given)	.	-	-2.8	-	-	-
CN(C)CC(CCC(CN(C)C)C(=O)c1ccccc1)C(=O)c1ccccc1 (stereo not given)	.	-	-3.2	-	-	0.044
CCCCOc1ccc(CSCCN=C(N)N)cc1	.	-	-3.4	-	-	0.054
c1ccc(N2CCOCCOCCOCCOCCOCC2)cc1	.	-	-6.7	-	-	-
CN(C)CCCNCCCNC(=O)/C(=N\O)c1ccccc1	.	-	.	-	-	.
CC12CCC(C(=O)NNc3ccccc3)(OC1=O)C2(C)C (stereo not given)	.	-	-	-	-	.
COc1ccc(-c2nnn(CCC(=O)O)n2)cc1	-	-	-	-	-	.
Cc1ccc(S(=O)(=O)N2CCCN(c3nc4cc(C)ccc4cc3C#N)CC2)cc1	-	-	.	-	-	-
CCN(CC)C(=O)C1CCCN(c2ccc([N+](=O)[O-])cc2/C=N/NC(=O)c2ccccc2)C1 (stereo not given)	-	-	-	-	-	.
O=C(NCCC1=CCCCC1)C(=O)NCc1ccccc1	.	-	1.2	-	-	-
S=C1NC2=C(CCC/C2=C\c2ccccc2)C(c2ccccc2)N1 (stereo not given)	-	-	.	-	-	.
NC(=O)C1CCN(C2=C(Cl)C(=O)c3ccccc3C2=O)CC1	-	-	.	-	.	0.053
COc1ccc(N2C(=O)CC2(C#N)c2ccc(OCc3ccccc3)cc2)cc1 (stereo not given)	-	-	-	-	-	.
COc1cc(OC)cc(C(=O)N[C@H](C(=O)OCC(=O)Nc2sccc2C#N)C(C)C)c1	.	-	-	-	-	.
CCc1sc(C(=O)Nc2ccccc2N2CCOCC2)cc1C	-	-	-2.6	-	-	0.064
Cc1ccc(NC(=O)NCc2ccccn2)cc1	-	-	-	-	-	.
Cc1ccc(NC(=S)N2CCN(S(=O)(=O)c3c(F)cccc3F)CC2)cc1C	-	-	-	-	-	.
CC(C)(C)OC(=O)NCCCCCc1nnc(SCC(=O)Nc2cccc(Cl)c2)o1	-	-	-4.9	-	-	0.064
CCC(C)NC(=S)NNC(=O)c1ccc(C(C)(C)C)cc1 (stereo not given)	.	-	.	-	-	?
CN1CCN(c2ccccc2NC(=O)c2ccc(-c3cccc([N+](=O)[O-])c3)o2)CC1	-	-	-2.4	-	-	0.059
CCOc1cc2oc(=O)c3c(c2cc1Cl)CCC3	-	-	-	-	-	-
S=C(NCCc1ccccc1)N1CCN(C2CCCCC2)CC1	.	-	-2.7	-	-	0.063
COC(=O)[C@H](Cc1ccccc1)NC(=O)O[C@@H]1C(=O)c2cc(Br)ccc2O[C@H]1c1cccc(OC)c1	-	-	-	.	-	.
Cc1ccnc(NS(=O)(=O)c2ccc(NC(=O)CN3C(=O)CCC3=O)cc2)n1	-	-	2.6	-	-	-
COc1ccc(CCNC(=O)c2nnn(CC(=O)Nc3ccccc3)c2N)cc1OC	-	-	.	-	.	.
SMILES	Insulin prom inh	TbHK1 inh	ROMK mod	HSV augment	Insulin prom up	ROMK retest
CCN(CC)S(=O)(=O)c1ccc(NN=C2CCN(C)CC2)c([N+](=O)[O-])c1	.	-	-	-	-	.
CCOC(=O)COc1ccc(Br)cc1/C=C/c1[nH]c(=O)[nH]c(=O)c1[N+](=O)[O-]	.	-	-2.7	-	-	0.051
CC(NCCC(c1ccccc1)c1ccccc1)c1ccccc1 (stereo not given)	-	-	-6.2	-	.	0.046
CC(=O)c1c(C)c2c(n1CCN(C)C)CCCC2	-	-	3.5	-	-	-
COc1ccc(/C=C(\C#N)C(=O)N2CCOCC2)cc1Br	-	-	-3.7	.	-	0.051
Cn1nc(C(F)(F)F)cc1-c1ccc(S(N)(=O)=O)s1	.	-	.	-	-	.
Cc1ccc(S(=O)(=O)/N=C2/NC(=O)/C(=C/c3ccccc3)S2)cc1	-	-	-4.6	-	.	0.051
CCN(Cc1ccccc1)C(=O)COC(=O)Cn1cnc2ccccc21	.	-	-	-	-	.
Cc1noc(C)c1CSc1nc2ccccc2[nH]1	-	-	.	-	-	.
COc1cccc(-n2nnnc2SCC(=O)NCc2ccco2)c1	-	-	-	-	.	.
CC(/C=N/NC(=O)CSc1n[nH]c(=O)[nH]c1=O)=C\c1ccccc1	.	-	.	-	-	.
C=CCn1c(SCC(=O)Nc2cc3oc4ccccc4c3cc2OC)nnc1-c1cnccn1	-	-	.	-	-	0.065
